From PubChem BioAssay AID1745853 (National Center for Advancing Translational Sciences (NCATS), 2022)
Values joined by “and” are separate entries in the source; they are usually repeats but may differ in a detail not shown here. Equal values may be shown once. About 970 (3.9%) of roughly 25,000 compounds were called active. Not shown: some 8% with an inconclusive outcome. The rule behind the calls is not given here. Shown is part of a subset that was picked to be rich in actives. Some compounds were tested as several samples or in several runs, with calls that do not always agree.

Assays:
Experiment in all cases: Primary Screen for Target Class Profiling of Small Molecule Inhibitors of Methyltransferases
[1] = biological target: Catechol O-methyltransferase (Homo sapiens) (UniProt P21964); settings: purified enzyme, MTase-Glo SAH luminescence; activity change, negative = inhibition: at 40 µM, stronger effect = lower value; outcome: 40 uM
How it was run: (§1)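 Each enzyme was assayed with SAM and its substrate. SAH formation detected by MTase-Glo luminescence; single-point 40 uM screen[…].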

[2] = biological target: Glycine N-methyltransferase (Homo sapiens) (UniProt Q14749); settings: purified enzyme, MTase-Glo SAH luminescence; measured here: GNMT inhibition; at 40 µM; stronger effect = lower value
How it was run: as §1

[3] = biological target: Guanidinoacetate N-methyltransferase (Homo sapiens) (UniProt Q14353); settings: purified enzyme, MTase-Glo SAH luminescence; measured here: GAMT inhibition; at 40 µM; stronger effect = lower value
How it was run: as §1

[4] = biological target: Histamine N-methyltransferase (Homo sapiens) (UniProt P50135); settings: purified enzyme, MTase-Glo SAH luminescence; measured here: HNMT inhibition; at 40 µM; stronger effect = lower value
How it was run: as §1

[5] = biological target: Nicotinamide N-methyltransferase (Homo sapiens) (UniProt P40261); settings: purified enzyme, MTase-Glo SAH luminescence; measured here: NNMT inhibition; at 40 µM; stronger effect = lower value
How it was run: as §1

[6] = biological target: Phenylethanolamine N-methyltransferase (Homo sapiens) (UniProt P11086); settings: purified enzyme, MTase-Glo SAH luminescence; measured here: PNMT inhibition; at 40 µM; stronger effect = lower value
How it was run: as §1
% is set by controls: 0 for no effect and ±100 for the full control effect.

Sequence of Glycine N-methyltransferase (Homo sapiens) (Q14749 whole entry, looked up): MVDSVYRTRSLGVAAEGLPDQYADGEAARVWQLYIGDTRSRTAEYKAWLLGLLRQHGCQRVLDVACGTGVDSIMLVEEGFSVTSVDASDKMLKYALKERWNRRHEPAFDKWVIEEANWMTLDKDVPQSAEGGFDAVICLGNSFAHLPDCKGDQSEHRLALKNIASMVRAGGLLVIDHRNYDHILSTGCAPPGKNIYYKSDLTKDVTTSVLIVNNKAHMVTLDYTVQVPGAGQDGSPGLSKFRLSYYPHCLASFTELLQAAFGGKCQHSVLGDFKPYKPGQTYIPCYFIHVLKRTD
Sequence of Histamine N-methyltransferase (Homo sapiens) (P50135 whole entry, looked up): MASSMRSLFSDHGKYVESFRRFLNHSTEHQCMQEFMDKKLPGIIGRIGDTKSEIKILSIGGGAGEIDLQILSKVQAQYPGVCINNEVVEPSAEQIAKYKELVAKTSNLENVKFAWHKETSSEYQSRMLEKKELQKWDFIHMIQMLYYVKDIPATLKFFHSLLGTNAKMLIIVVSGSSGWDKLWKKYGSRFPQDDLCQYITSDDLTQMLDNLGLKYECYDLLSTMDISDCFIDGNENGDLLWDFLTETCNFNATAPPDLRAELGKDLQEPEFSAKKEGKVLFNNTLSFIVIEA
Sequence of Phenylethanolamine N-methyltransferase (Homo sapiens) (P11086 whole entry, looked up): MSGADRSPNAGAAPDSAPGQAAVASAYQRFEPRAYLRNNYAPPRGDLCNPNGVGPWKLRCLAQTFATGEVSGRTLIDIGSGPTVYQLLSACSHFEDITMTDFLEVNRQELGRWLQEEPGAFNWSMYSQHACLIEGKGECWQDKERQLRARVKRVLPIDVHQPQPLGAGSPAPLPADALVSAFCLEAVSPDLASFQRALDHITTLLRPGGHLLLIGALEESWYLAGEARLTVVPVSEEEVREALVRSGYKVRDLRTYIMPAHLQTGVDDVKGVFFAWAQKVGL
Sequence of Nicotinamide N-methyltransferase (Homo sapiens) (P40261 whole entry, looked up): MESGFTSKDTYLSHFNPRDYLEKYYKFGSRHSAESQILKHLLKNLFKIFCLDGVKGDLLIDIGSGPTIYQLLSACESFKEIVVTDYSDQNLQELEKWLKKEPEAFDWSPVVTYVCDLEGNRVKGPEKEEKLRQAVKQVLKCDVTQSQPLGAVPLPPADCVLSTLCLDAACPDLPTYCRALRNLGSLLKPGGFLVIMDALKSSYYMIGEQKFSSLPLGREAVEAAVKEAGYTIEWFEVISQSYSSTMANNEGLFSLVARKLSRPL
Sequence of Catechol O-methyltransferase (Homo sapiens) (P21964 whole entry, looked up): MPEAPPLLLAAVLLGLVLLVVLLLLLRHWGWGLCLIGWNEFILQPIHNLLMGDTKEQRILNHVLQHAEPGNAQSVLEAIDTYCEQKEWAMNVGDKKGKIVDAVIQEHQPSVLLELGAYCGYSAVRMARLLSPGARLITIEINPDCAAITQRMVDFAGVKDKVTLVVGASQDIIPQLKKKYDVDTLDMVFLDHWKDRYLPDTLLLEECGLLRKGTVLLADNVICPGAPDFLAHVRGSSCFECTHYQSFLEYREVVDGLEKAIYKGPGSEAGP

Structure (SMILES): CCCn1c(=O)c2cc(Cl)ccc2n2c(SCC(=O)Nc3ccc(Cl)cc3)nnc12
- activity change, negative = inhibition [1]: -0.206% (inactive)
- activity change, negative = inhibition [2]: -6.08%
- activity change, negative = inhibition [3]: 4.35%
- activity change, negative = inhibition [4]: 1.24%
- activity change, negative = inhibition [5]: -3.29%
- activity change, negative = inhibition [6]: 1.76%

Structure (SMILES): COc1ccc(NC(=O)c2ccc(-c3ccc(C(=N)N)cc3C)cc2)cc1N1CCN(C)CC1
- activity change, negative = inhibition [1]: -7.6% (active)
- activity change, negative = inhibition [2]: -8.27%
- activity change, negative = inhibition [3]: -7.77%
- activity change, negative = inhibition [4]: -66.3%
- activity change, negative = inhibition [5]: -22.1%
- activity change, negative = inhibition [6]: -8.76%

Structure (SMILES): Cc1cccc(CSc2nnc3n(CC(C)C)c(=O)c4ccccc4n23)c1
- activity change, negative = inhibition [1]: 2.1% (inactive)
- activity change, negative = inhibition [2]: -7.23%
- activity change, negative = inhibition [3]: 0.416%
- activity change, negative = inhibition [4]: 3.69%
- activity change, negative = inhibition [5]: -10.9%
- activity change, negative = inhibition [6]: 4.42%

Structure (SMILES): COc1ccc(NC(=O)c2ccc(-c3ccc(C(N)=O)cc3C)cc2)cc1N1CCN(C)CC1
- activity change, negative = inhibition [1]: 0.282% (inactive)
- activity change, negative = inhibition [2]: -7.07%
- activity change, negative = inhibition [3]: 2.94%
- activity change, negative = inhibition [4]: -26%
- activity change, negative = inhibition [5]: -29.8%
- activity change, negative = inhibition [6]: -2.08%

Structure (SMILES): CC1(C)CC[C@]2(C(=O)O[C@@H]3O[C@H](CO)[C@@H](O)[C@H](O)[C@H]3O)CC[C@]3(C)C(=CCC4[C@@]5(C)CC[C@H](O[C@@H]6O[C@H](C(=O)O)[C@@H](O)[C@H](O)[C@H]6OC6OC(CO)C(O)C(O)C6O)C(C)(C)C5CC[C@]43C)[C@@H]2C1 (stereo not given in full)
- activity change, negative = inhibition [1]: -21.1% (inactive)
- activity change, negative = inhibition [2]: 2.46%
- activity change, negative = inhibition [3]: 8.94%
- activity change, negative = inhibition [4]: 8.45%
- activity change, negative = inhibition [5]: -9.17%
- activity change, negative = inhibition [6]: 7.25%

Structure (SMILES): CCn1cc(S(=O)(=O)N2CCC(C3CCN(C(=O)NC)CC3)C2)cn1 (stereo not given)
- activity change, negative = inhibition [1]: -3.73% (inactive)
- activity change, negative = inhibition [2]: -4.19%
- activity change, negative = inhibition [3]: -5.14%
- activity change, negative = inhibition [4]: -1.51%
- activity change, negative = inhibition [5]: -10.1%
- activity change, negative = inhibition [6]: 9.89%

Structure (SMILES): CCNc1ccnc(N2C[C@H]3CN(C(=O)N(C)C)C[C@@]3(C(=O)O)C2)n1
- activity change, negative = inhibition [1]: 1.84% (inactive)
- activity change, negative = inhibition [2]: 0.021%
- activity change, negative = inhibition [3]: 1.18%
- activity change, negative = inhibition [4]: 0.65%
- activity change, negative = inhibition [5]: 1.12%
- activity change, negative = inhibition [6]: -1%

Structure (SMILES): CCOc1ccc(CN2C(=O)c3cc(C(C)(C)C)nn3CC2(C)C(=O)NC2CCCCCC2)cc1 (stereo not given)
- activity change, negative = inhibition [1]: -0.389% (inactive)
- activity change, negative = inhibition [2]: -3.62%
- activity change, negative = inhibition [3]: 4.61%
- activity change, negative = inhibition [4]: -1.08%
- activity change, negative = inhibition [5]: -2.24%
- activity change, negative = inhibition [6]: -3.09%

Structure (SMILES): CCCn1c(=O)c2cc(Cl)ccc2n2c(SCC(=O)Nc3cccc(Cl)c3)nnc12
- activity change, negative = inhibition [1]: -3.39% (inactive)
- activity change, negative = inhibition [2]: -7.66%
- activity change, negative = inhibition [3]: -0.122%
- activity change, negative = inhibition [4]: 1.87%
- activity change, negative = inhibition [5]: -14%
- activity change, negative = inhibition [6]: -4.95%

Structure (SMILES): CN(C)c1cc2c(Nc3ccc4c(cnn4Cc4ccccc4)c3)ncnc2cn1
- activity change, negative = inhibition [1]: -13.2% (active) and -7.52% (inactive)
- activity change, negative = inhibition [2]: -7.53% and -14.5%
- activity change, negative = inhibition [3]: 10.1% and 6.13%
- activity change, negative = inhibition [4]: 1.63% and -3.02%
- activity change, negative = inhibition [5]: -17% and -13.5%
- activity change, negative = inhibition [6]: -62.6% and -40%

Structure (SMILES): COc1cccc(-c2nnc3n(CCc4ccccc4)c(=O)c4ccccc4n23)c1O
- activity change, negative = inhibition [1]: 0.892% (inactive)
- activity change, negative = inhibition [2]: -4.84%
- activity change, negative = inhibition [3]: 0.066%
- activity change, negative = inhibition [4]: 2.53%
- activity change, negative = inhibition [5]: -3.08%
- activity change, negative = inhibition [6]: 0.274%

Structure (SMILES): Cc1cc(C[C@@H]2COC[C@@H]2NC(=O)c2cccc(-n3nc(C)cc3C)c2)on1
- activity change, negative = inhibition [1]: -7.5% (inactive)
- activity change, negative = inhibition [2]: -5.02%
- activity change, negative = inhibition [3]: -7.68%
- activity change, negative = inhibition [4]: -5.59%
- activity change, negative = inhibition [5]: -12.1%
- activity change, negative = inhibition [6]: -25.6%

Structure (SMILES): CCCn1c(=O)c2ccc(C(=O)NC(C)C)cc2n2c(=O)n(CC(=O)NCc3ccccc3Cl)nc12
- activity change, negative = inhibition [1]: 4.33% (inactive)
- activity change, negative = inhibition [2]: 2.57%
- activity change, negative = inhibition [3]: 1.92%
- activity change, negative = inhibition [4]: 6.44%
- activity change, negative = inhibition [5]: 8%
- activity change, negative = inhibition [6]: 4.03%

Structure (SMILES): CC1(C(=O)NC2CCCCC2)Cn2c(nc3ccccc32)C(=O)N1CCCc1ccccc1 (stereo not given)
- activity change, negative = inhibition [1]: -0.028% (inactive)
- activity change, negative = inhibition [2]: -0.457%
- activity change, negative = inhibition [3]: 2.95%
- activity change, negative = inhibition [4]: -0.222%
- activity change, negative = inhibition [5]: 2.79%
- activity change, negative = inhibition [6]: -1.29%

Structure (SMILES): O=C(c1coc(CN2CCN(C/C=C/c3ccccc3)CC2)n1)N1CCC[C@H]1CO
- activity change, negative = inhibition [1]: 1.4% (inactive)
- activity change, negative = inhibition [2]: -0.744%
- activity change, negative = inhibition [3]: 2.52%
- activity change, negative = inhibition [4]: 0.892%
- activity change, negative = inhibition [5]: -2.33%
- activity change, negative = inhibition [6]: 15.6%

Structure (SMILES): Cc1cc(C)c(S(=O)(=O)NCCc2nc(-c3ccc(Cl)cc3)n[nH]2)cc1C
- activity change, negative = inhibition [1]: -7.11% (inactive)
- activity change, negative = inhibition [2]: 0.532%
- activity change, negative = inhibition [3]: 3.01%
- activity change, negative = inhibition [4]: -1.1%
- activity change, negative = inhibition [5]: -4.42%
- activity change, negative = inhibition [6]: -1.52%

Structure (SMILES): Cc1cc(Nc2cc(N3CCN(C)CC3)nc(Sc3ccc(NC(=O)C4CC4)cc3)n2)n[nH]1
- activity change, negative = inhibition [1]: -3.15% (active)
- activity change, negative = inhibition [2]: -71.8%
- activity change, negative = inhibition [3]: 5.06%
- activity change, negative = inhibition [4]: -13.3%
- activity change, negative = inhibition [5]: -11.1%
- activity change, negative = inhibition [6]: -0.531%

Structure (SMILES): Cc1nc2c(c(NC3CC3)n1)CCN(C(=O)CCc1cccnc1)CC2
- activity change, negative = inhibition [1]: -0.626% (inactive)
- activity change, negative = inhibition [2]: -3.41%
- activity change, negative = inhibition [3]: -8.98%
- activity change, negative = inhibition [4]: -2.51%
- activity change, negative = inhibition [5]: -8.36%
- activity change, negative = inhibition [6]: -4.07%

Structure (SMILES): CN(CCc1ccccn1)c1ncccc1CNC(=O)C1CCc2ccccc21 (stereo not given)
- activity change, negative = inhibition [1]: -4.9% (inactive)
- activity change, negative = inhibition [2]: -5.71%
- activity change, negative = inhibition [3]: -6.23%
- activity change, negative = inhibition [4]: -3.62%
- activity change, negative = inhibition [5]: -10.6%
- activity change, negative = inhibition [6]: -5.62%

Structure (SMILES): CCOC(=O)c1cc2n(n1)CC(C)(C(=O)NCc1ccccc1)N(CCCc1ccccc1)C2=O (stereo not given)
- activity change, negative = inhibition [1]: -0.428% (inactive)
- activity change, negative = inhibition [2]: 1.98%
- activity change, negative = inhibition [3]: 0%
- activity change, negative = inhibition [4]: 4.53%
- activity change, negative = inhibition [5]: -4.41%
- activity change, negative = inhibition [6]: 0.451%
